# “And” between values parts separate entries of the source, which are not always exact repeats. Equal values may be shown once. Hit rate of the full screen: of about 420,000 compounds, about 50,000 (12%) were called active. Not shown: some 26% with an inconclusive outcome. Only a selection was taken, and actives are over-represented in it overall. A number with no mark means an inactive call. The call rests on the fitted dose curve; in most records, active means well fitted inhibition curve with a large enough effect; inconclusive means small, poorly fitted or top-dose-only effect; inactive means flat fitted curve, though single readings scatter.
# Test: qHTS for Inhibitors of human tyrosyl-DNA phosphodiesterase 1 (TDP1): qHTS in cells in presence of CPT; further: nearly all actives have a fitted effect of over 55% in size
# Conditions: chicken DT40 Tdp1-/-;hTDP1 cells + 20 nM CPT, ATP luminescence, 48 h; series mostly up to 46.2 µM; activity change, negative = growth inhibition: at the top concentration
# Source text: Human tyrosyl-DNA phosphodiesterase 1 (TDP1) is a novel repair gene, and we propose to use it as a new target for anticancer drug development. TDP1 is not an essential protein, but under treatment with topoisomerase I poison (camptothecin: CPT), TDP1 works as a critical factor for cell survival. To directly identify novel TDP1 inhibitors active in a cellular environment, we have knocked-out the Tdp1 gene in chicken DT40 cells (Tdp1-/-) and generated a complemented counterpart cells that contains a stable transfection of the human TDP1 gene (Tdp1-/-;hTDP1 cells). For the primary screen, Tdp1-/-;hTDP1 cells will be exposed to small molecules in the presence or absence of CPT, and their growth kinetics will be evaluated after 48 hours by measuring ATP activity. […] The hit compounds will then be evaluated in the presence or absence of CPT using Tdp1-/- cells. […] In tertiary assays, biochemical gel-based assays will be used to assess whether the hit compounds specifically target TDP1. To this end, we have screened this cell line against the MLSMR in two primary screens. In one screen we add CPT and in the other we screen in the absence of CPT; this AID represents the screen where CPT was present. NIH Chemical Genomics Center [NCGC] NIH Molecular Libraries Probe Centers Network [MLPCN] MLPCN Grant: MH095538 Assay Submitter (PI): Yves Pommier, NCI
# DT40-hTDP1 cells with 20 nM Camptothecin (add 20 microL of 1 mM CPT stock in 1 L of cell culture medium) were dispensed at 400 cells/5microL/well in tissue culture treated 1536-well white wall/solid bottom assay plates (Greiner Bio-One North America, NC, U.S.A.) using a Multidrop Combi 8 channel dispenser (Thermo Fisher, Waltham, MA, USA). 23 nL compounds and controls were transferred using the pin tool (Kalypsys, San Diego, CA, USA) to the assay plates. The assay plates were then incubated at 37 masculineC for a minimum 48 hr. Three microL of Cell Titer Glo solution was added to the plates and incubated at RT in dark for 30 min. Luminescence was read using ViewLux (Perkin Elmer) with 1 sec exposure slow speed, high gain and 2x binning.
# On the % scale 0 is the no-effect control and ±100 the full control effect; potency means the concentration at half of the fitted maximal effect.
SMILES,"activity change, negative = growth inhibition [%]",Potency
CCCCNC(=O)CSc1nnc(-c2ccco2)n1C,-3.19,
N#C/C(=C(\O)C(F)(F)F)c1nnc2n1CCCCC2,-13.9,
COc1ccc(C(=O)COC(=O)c2ccc3ccccc3n2)cc1,,20.6 µM (active)
O=C(c1cccnc1)N1CCN(S(=O)(=O)c2cccs2)CC1,-5.05,
CC(=O)Nc1cccc(-c2cc3nc(NCc4cccnc4)n(C)c(=O)c3s2)c1,-19.4,
COc1ccc(-c2nc3c4ccccc4n(CC(=O)Nc4ccc(C(C)=O)cc4)c(=O)n3n2)cc1,-4.12,
Cc1cc(C)cc(NC(=O)CSc2nc(=O)n(CCN3CCOCC3)c3c2CCC3)c1,17.9,
Cc1nnc(NC(=O)CSc2nccn2-c2cccc(C)c2C)s1,,4.61 µM (active)
Cc1nc2c(OCc3ccc(Cl)cc3Cl)cccn2c1N(C)CC1CC1,,16.4 µM (active)
Cc1cccc(C(=O)OC(C)CN2CCCC2)c1 (configuration not stated),-0.708,
COc1cccc2c1OCC(CN1CCN(C3CCCCC3)C(CCO)C1)=C2 (configuration not stated),17.8,
Cc1ccc(C(C(=O)NCC2CCCO2)N(C(=O)c2snc(C(N)=O)c2N)c2ccc(C(C)C)cc2)o1 (configuration not stated),,23.1 µM (active)
CCOC(=O)CNc1nc(Cl)nc(Nc2ccccc2)n1,2.34,
O=C(NC(CC(=O)N1CCN(c2ccccc2)CC1)c1ccccc1)c1ccccc1Cl (configuration not stated),1.37,
Cc1ccc(S(=O)(=O)CC(=O)NC(C)c2ccccc2)cc1 (configuration not stated),8.16,
Cc1ncoc1C(=O)N1CCCC(C(=O)c2ccc3c4c(cccc24)CC3)C1 (configuration not stated),,18.4 µM (active)
O=C(NCc1ccncc1)c1cccc(NS(=O)(=O)c2ccc(F)c(F)c2)c1,-24.5,
COC(=O)c1ccc(CSc2nncn2C)cc1,-22,
COc1ccc(S(=O)(=O)NCCc2cc3ccc(C)c(C)c3[nH]c2=O)cc1,,14.6 µM (active) and 18.4 µM (active)
COC(=O)c1c(C)oc2ccc(N(C(=O)Oc3ccccc3)S(=O)(=O)c3ccccc3)cc12,,20.6 µM (active)
O=C(O)C1CCCCC1C(=O)N1CCN(S(=O)(=O)c2ccc(F)cc2)CC1 (configuration not stated),12.7,
N#Cc1ccc(C(=O)Nc2nc(-c3cccs3)c(C(=O)C(F)(F)F)s2)cc1,,1.64 µM (active)
COc1cccc(S(=O)(=O)NCc2ccc(C(=O)NCc3ccccn3)cc2)c1,,0.92 µM (active)
CCCCn1c(N)c(N(CCOC)C(=O)c2cccc(OCc3ccccc3)c2)c(=O)[nH]c1=O,-10.2,
COc1ccc(-c2nn(-c3ccccc3)cc2/C=C\C(=O)N2CCOCC2)cc1[N+](=O)[O-],12.3,
Cc1cc(C)cc(NC(=O)Cn2nc(N3CCN(c4ccccc4)CC3)ccc2=O)c1,-28.9,

SMILES,"activity change, negative = growth inhibition [%]",Potency
COC(=O)c1ccc2nc(-c3ccc(OC)c(OC)c3)c(Cc3ccccc3)n2c1,,23.1 µM (active)
Cc1cccc(C(=O)NC(=S)N(C)C2CCCCC2)c1,,29.1 µM (active)
COc1ccc(OCC(=O)Nc2nnc(-c3ccco3)s2)cc1,14.6,
O=C(NCCc1ccccc1)C(=O)NCC1OCCN1S(=O)(=O)c1cccs1 (configuration not stated),0.778,
Cc1nc2sc(C)c(C)n2c(=O)c1S(=O)(=O)NCCc1ccc(Cl)cc1,-14.2,
COc1ccc(CCNC(=O)COC(=O)Cc2cccc(F)c2)cc1,1.26,
Cc1ccc(-n2ncc3c(=O)[nH]cnc32)c(C)c1,14.5,
Cc1occc1C(=O)Nc1nnc(-c2ccncc2)s1,10.3,
CC(C)C(=O)Nc1nnc(SCC(=O)N2C(C)CCCC2C)s1 (configuration not stated),4.9,
Cc1ccn2c(=O)c(NC(=O)c3cccc4ccccc34)c(C)nc2c1,-23.8,
COc1ccc(CNC(=O)C(C)NCc2ccccc2Cl)cc1 (configuration not stated),3,
O=C(O)c1ccccc1C(=O)NC1=NN(c2ccccc2)CC1,10.5,
CCCc1c(C)nc2c(Br)cccc2c1Cl,-1.98,
Cc1ccc(S(=O)(=O)N2CCOCC2)cc1NC(=O)c1ccncc1,-10.9,
COC(=O)COc1ccc2oc(=O)cc(C)c2c1,11.2,
Cn1c2ccccc2n2c(=O)c(=O)n(CC(=O)c3ccc(F)cc3)nc12,-14.7,
COCC(C)NC(=O)COc1nncc2ccccc12 (configuration not stated),-4.2,
CCc1ccccc1OCC(=O)Nc1ccc(C)c(S(=O)(=O)N2CCCCCC2)c1,,14.6 µM (active)
Cc1ccc(C(=O)NC(=S)Nc2ccc(N3CCOCC3)cc2)cc1,-29.5,
COc1ccc(NC(=O)c2sc3nc(-c4cc5cccc(OC)c5oc4=O)[nH]c(=O)c3c2C)cc1,-15.6,
COC(=O)CC1=NN(c2ccccc2)C(=O)C1,6.54,
Cc1cccc(CCNC(=O)Cn2ncc3c([nH]c4ccc(C)cc43)c2=O)c1,5.21,
O=C(C1CCC1)N1CCN(S(=O)(=O)c2ccc([N+](=O)[O-])cc2)CC1,-20.9,
Cc1cccc(-c2nnc(SC(C)C(=O)Nc3ccccc3)n2C)c1 (configuration not stated),-10.2,
COC(=O)c1c(C)oc(C)c1S(=O)(=O)NCc1ccc(Cl)cc1,-20.3,
O=c1c2cc(-c3ccccc3)sc2nc2n1N=C(c1cccs1)CS2,,16.4 µM (active)

# Reference: PubChem BioAssay AID686979 (National Center for Advancing Translational Sciences (NCATS), 2013)
